Source: PubChem (several laboratories)
Rows were chosen to be rich in hits. Some 4.9% of all compounds tested hit in one or more screens of this group.
CSC inhib – blocks cancer stem cells | 1.1% of 300,000 active | cancer stem cell-like cells viability, luminescence | inhibition, % at 7.5 µM | AID 2717; in the data active = inhibition above about 75%; inconclusive = no clear call, values can overlap the other calls; tested in HMLE shEcad cells
PP1 inh – counter-screen for PP5 inhibitors: inhibitors of human PP1-alpha. purified PP1alpha, OMFP fluorescence. inhibition, % at 6.7 µM. 0.9% of 320,000 active;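 active = inhibition above the mean inhibition of all tested compounds plus 3 SD, computed separately for each screening campaign, cut at about 15% in these data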
Mdm2 MdmX PPI – inhibitors of human Mdm2/MdmX interaction | 3% of 330,000 active | SaOS-2 split-luciferase Mdm2/MdmX complementation, luminescence | O15151+Q00987 | inhibition, % at 8 µM | AID 485346;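 active = inhibition of at least 50% at 8 µM in the primary screen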
Target sequence (O15151 whole entry, looked up): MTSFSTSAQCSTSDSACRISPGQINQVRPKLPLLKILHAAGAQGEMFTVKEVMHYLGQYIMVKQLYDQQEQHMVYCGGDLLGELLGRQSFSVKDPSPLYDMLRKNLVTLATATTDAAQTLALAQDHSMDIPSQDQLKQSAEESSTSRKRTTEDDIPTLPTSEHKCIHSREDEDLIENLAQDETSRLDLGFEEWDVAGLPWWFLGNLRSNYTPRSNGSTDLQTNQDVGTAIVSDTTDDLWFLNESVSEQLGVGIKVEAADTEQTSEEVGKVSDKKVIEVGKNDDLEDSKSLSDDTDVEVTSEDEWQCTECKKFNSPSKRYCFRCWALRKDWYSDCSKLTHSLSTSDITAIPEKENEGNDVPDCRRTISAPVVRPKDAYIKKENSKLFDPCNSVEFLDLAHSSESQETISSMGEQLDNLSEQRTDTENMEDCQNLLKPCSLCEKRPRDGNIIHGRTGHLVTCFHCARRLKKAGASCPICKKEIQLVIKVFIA
Target sequence (Q00987 whole entry, looked up): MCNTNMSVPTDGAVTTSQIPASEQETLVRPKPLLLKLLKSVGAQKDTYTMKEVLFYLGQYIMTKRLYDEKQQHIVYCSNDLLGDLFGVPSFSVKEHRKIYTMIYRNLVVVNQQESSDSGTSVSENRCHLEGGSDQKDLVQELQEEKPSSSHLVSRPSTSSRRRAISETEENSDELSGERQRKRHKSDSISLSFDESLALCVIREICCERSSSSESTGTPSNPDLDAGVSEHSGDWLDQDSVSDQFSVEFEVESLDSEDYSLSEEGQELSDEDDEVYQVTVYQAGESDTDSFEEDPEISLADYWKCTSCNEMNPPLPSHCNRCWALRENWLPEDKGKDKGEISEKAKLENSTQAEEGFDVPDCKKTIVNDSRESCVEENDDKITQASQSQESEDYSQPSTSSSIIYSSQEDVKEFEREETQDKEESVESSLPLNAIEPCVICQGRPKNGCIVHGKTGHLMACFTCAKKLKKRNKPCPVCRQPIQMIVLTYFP
Beta apoptosis – blocks beta cell apoptosis. INS-1E cytokine-induced death, ATP luminescence, 48 h; percent of positive-control rescue, neutral wells zero. protection from apoptosis, % (no concentration beside the values). 0.8% of 300,000 active. AID 435005;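 active = Every replicate reaches about 75%, or at least half do and their mean reaches it too, limit read from the data; inconclusive = At least half of replicates reach the limit but their mean does not; inactive = Under half of replicates reach the limit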;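 also: 0% = cytokine-treated negative control wells and 100% = positive control rescue; higher means more ATP so stronger rescue from cytokine killing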
PP5 inh – PP5 (human) phosphatase inhibition; P53041; purified PP5c, OMFP substrate fluorescence; inhibition, % at 6.7 µM; 0.18% of 320,000 active; AID 1987;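 active = inhibition above the campaign's mean inhibition across all tested compounds plus 3 SD, cut at about 9.5% in these data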;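 also: 0% = DMSO only and 100% = 100 µM cantharidin control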
Calb FLC – C. albicans growth modulation with fluconazole; 0.57% of 300,000 active; C. albicans CaCi-2 (fluconazole-resistant clinical isolate) + fluconazole, Alamar Blue growth, 48 h; growth inhibition, % (test concentration not listed);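 active = growth inhibition above about 58% in most replicates, limit read from the data, passing the limit was not always enough; inconclusive = exactly half the replicates above a set limit; inactive = most replicates below a set limit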;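 also: all wells also contain fluconazole at 8 µg/ml as a sub-toxic cotreatment; 0% = median of DMSO wells and 100% = median of geldanamycin control wells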
Mdm2-MdmX conf – human Mdm2/MdmX binding inhibition, confirmed; shares compounds with Mdm2 MdmX PPI; luminescent assay; AID 489028; 55% of 10,000 active; inhibition, % at 8 µM; in the data active = inhibition above about 40%
Full FLuc ctr – counter-screen for Mdm2/MdmX inhibitors: full-length luciferase. shares compounds with Mdm2 MdmX PPI. SaOS-2 full-length luciferase counterscreen, luminescence. inhibition, % at 8 µM. 77% of 6,200 active;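 active = mean inhibition at 8 µM reaching about 37%, which flags the compound as non-specific, limit read from the data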;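 also: p53-null SaOS-2 cells with luciferase driven by a doxycycline-inducible promoter; compound on cells about two nights before reading with doxycycline added after day one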
An asterisk follows results filed as active; ? = inconclusive; / = not tested or not shown; + = active, no number.

SMILES	CSC inhib	PP1 inh	Mdm2 MdmX PPI	Beta apoptosis	PP5 inh	Calb FLC	Mdm2-MdmX conf	Full FLuc ctr
CCc1c(C)sc(NC(=O)c2cc(-c3cc(OC)ccc3OC)on2)c1C#N	30	-2	97*	-5	1	-2	46*	68*
Cc1ccc(Cl)cc1N1CCN(C(=O)c2noc(C)c2[N+](=O)[O-])CC1	/	2	75*	/	2	10	76*	60*
COc1ccc(C2c3ccc4ccccc4c3Oc3ncn(CCCO)c(=N)c32)cc1OC (stereo not drawn)	49	1	78*	7	2	51	71*	48*
O=c1[nH]c2ccc(Cl)cc2c(-c2ccccc2)c1SC(=S)N1CCCCC1	28	11	61*	0	3	-3	44*	57*
O=C(COc1ccccc1[N+](=O)[O-])Nc1ccc2c(c1)OCO2	/	0	-71	3	-1	5	/	/
CCOC(=O)c1cnc(-n2nc(C)cc2C)nc1NNc1nc(-c2ccccc2)cc(-c2ccccc2)n1	128*	2	63*	118*	4	-1	72*	25
CCCCN(CC)S(=O)(=O)c1ccc(C(=O)Nc2nnc(-c3ccccc3Cl)o2)cc1	-9	8	8	14	0	54	/	/
COC(=O)c1c(NC(=O)Cc2cccs2)sc(C(=O)NC2CCCCC2)c1C	-4	-1	55*	-2	0	0	1	/
COc1ccc(OC)c(/C=C/C(=O)c2ccc3c(c2)OCCO3)c1	61	-4	76*	-15	3	-8	16	/
COC(=O)C1=C(C(=O)OC)[C@@H]2N(Cc3ccccc3)c3ccccc3[C@@]23C[C@@H](C(=O)OC)N(C(=O)c2cc(C)oc2C)C3=N1	26	2	57*	2	-1	12	7	/
CCOc1cccc2sc(N(CCCN(C)C)C(=O)c3ccc(S(=O)(=O)N4CCc5ccccc5C4)cc3)nc12	22	13	82*	2	9	-5	35	/
C=CCNC(=O)COc1c(C)ccc(C)c1C	-2	-2	19	-3	2	9	/	/
CCN1CCN(c2ccc(Cl)cc2NC(=O)c2ccc(-n3nc(C)cc3C)cc2)CC1	/	-3	47	3	1	/	/	/
CCc1cc2c(N=Nc3c(O)[nH]c4ccccc34)ncnc2s1	/	-4	2	2	-1	45	/	/
CCN[C@H]1CN(CCCOC)S(=O)(=O)c2sc(S(N)(=O)=O)cc21	-8	-1	-24	-5	-2	/	/	/
COC(=O)c1ccc(Cn2nc(-c3cc(C)ccc3C)ccc2=O)cc1	6	/	17	-6	/	-1	/	/
Cc1onc(-c2ccccc2Cl)c1C(=O)N1CCN(C)CC1	-12	-3	-8	/	0	-1	/	/
COc1ccc(C(=O)NNS(=O)(=O)c2ccccc2)cc1OC	8	-3	9	-7	0	-3	/	/
CCNc1ccc(C(=O)OCC)cc1NC(=O)c1cccc(N(C)C)c1	/	1	58*	/	4	58	54*	65*
CC[C@H](C)[C@@H]1NC(=O)c2cc([N+](=O)[O-])cc(I)c2SC[C@@H](C(N)=O)NC(=O)[C@H](CCCCN)NC1=O	-10	0	-29	-2	1	/	/	/
CCCCNS(=O)(=O)c1ccc2nc(-c3cccnc3)cc(C(=O)NCCCOCC)c2c1	-6	-3	2	0	-2	?	/	/
CCn1c(C)cc(C(=O)CN2C(=O)c3ccccc3S2(=O)=O)c1C	-11	-3	88*	-6	2	/	81*	23
NS(=O)(=O)c1ccc(CCNC(=O)c2cccc(S(=O)(=O)N3CCCC3)c2)cc1	/	-2	-7	-2	-2	/	/	/
COc1cc(CNCCc2c[nH]c3ccccc23)ccc1OCc1ccccc1F	+	2	90*	21	2	0	18	/
Cn1c2ccccc2c2cc([N+](=O)[O-])ccc21	3	-9	18	-1	0	18	/	/
SMILES	CSC inhib	PP1 inh	Mdm2 MdmX PPI	Beta apoptosis	PP5 inh	Calb FLC	Mdm2-MdmX conf	Full FLuc ctr
CC(C)Oc1ccc(Cl)cc1Nc1nc(NCCO)nc(N2CCCC2)n1	55	-2	47	/	6	6	/	/
Cc1ccc(C(=O)Nc2ccc(NC(=O)c3cccs3)cc2)cc1[N+](=O)[O-]	-15	3	87*	5	0	-6	24	107*
COc1cccc(NC(=O)CSc2nnc(-c3cc(C)n(-c4ccccc4)c3C)o2)c1	65	1	82*	0	1	9	83*	59*
N#Cc1ccc(OCC(=O)N2CCCC2=O)cc1	/	-2	20	-3	-1	/	/	/
COC(=O)Nc1nc(-c2ccccc2)c(C(=O)c2ccccc2)s1	-22	1	61*	25	0	-1	54*	95*
c1ccc(C2=Nn3c(nnc3-c3cccs3)SC2)cc1	-17	-5	4	/	0	4	/	/
COc1cc(O)cc(O)c1C(=O)/C=C/c1ccccc1	34	-3	52*	1	4	10	29	/
CCc1ccc(/C=C2\SC(=S)N(CCCC(=O)Nc3ccccn3)C2=O)cc1	6	-2	85*	-7	0	-3	73*	53*
COC(=O)[C@@H](NC(=O)O[C@@H]1C(=O)c2cc(Br)ccc2O[C@H]1c1cccc(OC)c1)C(C)C	11	2	23	-5	2	17	/	/
Cc1sc2nc3c4ccccc4c(NCc4ccco4)nn3c(=O)c2c1C	/	2	-104	2	3	/	/	/
CC(/C=N/NC(=O)c1n[nH]c2c1CCC2)=C\c1ccccc1	48	0	11	62	1	17	/	/
O=C(CNC(=O)c1ccccc1Br)N/N=C/c1cc(Br)ccc1O	31	4	36	43	2	-4	/	/
Cc1ccc(NC(=O)c2ccc(NCCCN3CCOCC3)c([N+](=O)[O-])c2)cc1Cl	51	1	56*	24	4	4	37	69*
O=C(Nc1nc2ccc(F)cc2s1)c1ccccn1	-6	0	93*	76*	2	10	65*	58*
Cc1[nH]c2ccccc2c1/C=N/Nc1ccc([N+](=O)[O-])cc1S(=O)(=O)Nc1ccc(Cl)cc1	16	-5	15	/	1	28	/	/
C/C(=N\NC(=O)CSc1nnc(C)s1)c1ccc(Cl)cc1	6	2	3	3	-4	7	/	/
Cc1ccccc1CNC(=O)C1CCCN(c2nnc(C)c3c(C)n(-c4ccccc4)nc23)C1 (stereo not drawn)	11	5	33	11	2	-17	/	/
Cc1cc(C)cc(NC(=O)N2CCN(C/C=C/c3ccccc3)CC2)c1	10	-2	-4	3	5	-24	/	/
C[C@H]1C=CC(=O)O[C@H]1c1ccccc1	-11	-1	50*	-66	0	-7	8	/
COc1ccc(/C(C)=N/NC(=O)c2cc(-c3cccnc3)nc3ccccc23)cc1	-4	-7	24	-1	3	-22	/	/
